PAD4 FP inh: PAD4 (human) enzyme inhibition. recombinant PAD4, RCA probe fluorescence polarization. inhibition, % at 6.36 µM. hit rate 0.41% among 330,000;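 active = percent inhibition above a cutoff equal to the mean of all tested compounds plus 3 SD, cut at about 15% in these data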;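 note: 0% = PAD4 with RCA probe and DMSO and 100% = probe without PAD4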
PME-1 primary: PME-1 (human) inhibition. AID 2130. hit rate 0.53% among 320,000. recombinant PME-1, FP-Rh probe fluorescence polarization. inhibition, % at 5.9 µM;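 active = inhibition above the campaign mean of all compounds plus 3 SD, cut at about 26% in these data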;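 note: competitive labeling of PME-1 active site by serine hydrolase directed probe; 0% = PME-1 with DMSO and 100% = wells lacking PME-1 enzyme; inhibitors block probe labeling so polarization falls and inhibition rises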
Fam108B inh: blocks mouse Fam108B hydrolase in RBBP9 counter-screen | hit rate 0.33% among 300,000 | inhibition, % at 9.51 µM | recombinant Fam108B, FP-Rh probe fluorescence polarization;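 active = inhibition above the screen mean inhibition plus 3 SD, computed separately per campaign, cut at about 18% in these data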;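 note: inhibitors lower polarization as less probe binds the enzyme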
LYPLA2 inh: counter-screen for PME1 inhibitors: inhibitors of human LYPLA2 | inhibition, % at 5.9 µM | hit rate 0.38% among 320,000 | O95372 | AID 2177 | recombinant LYPLA2, FP-Rh probe fluorescence polarization;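 active = inhibition above the screen-wide mean plus 3 SD, limit set per campaign, cut at about 26% in these data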;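 note: 0% = LYPLA2 with DMSO and 100% = wells lacking LYPLA2 enzyme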
LYPLA1 counter: counter-screen for PME1 inhibitors: inhibitors of human LYPLA1. O75608. hit rate 0.16% among 320,000. inhibition, % at 5.9 µM. recombinant LYPLA1, FP-Rh probe fluorescence polarization. AID 2174;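 active = inhibition above the mean of all tested compounds plus 3 SD, set per campaign, cut at about 14% in these data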;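 note: inhibitors block serine hydrolase probe labeling of LYPLA1 so polarization falls; 0% = enzyme with DMSO and 100% = wells lacking LYPLA1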
Target sequence (O75608 whole entry, looked up): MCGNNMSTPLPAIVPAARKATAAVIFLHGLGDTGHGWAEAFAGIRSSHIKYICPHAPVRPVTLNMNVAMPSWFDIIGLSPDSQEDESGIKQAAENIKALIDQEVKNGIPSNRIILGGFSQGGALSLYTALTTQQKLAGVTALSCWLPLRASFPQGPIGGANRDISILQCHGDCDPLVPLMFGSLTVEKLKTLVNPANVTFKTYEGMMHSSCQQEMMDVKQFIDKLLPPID
GSTO1 inh: GSTO1 inhibition, counter-screen for RBBP9 inhibitors. P78417. recombinant GSTO1, activity-based probe fluorescence polarization. inhibition, % at 5.96 µM. hit rate 1.1% among 300,000;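 active = inhibition above the campaign mean inhibition plus 3 SD, cut at about 35% in these data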;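 note: 0% = GSTO1-1 with DMSO and 100% = wells lacking GSTO1-1 enzyme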
Target sequence (P78417 whole entry, looked up): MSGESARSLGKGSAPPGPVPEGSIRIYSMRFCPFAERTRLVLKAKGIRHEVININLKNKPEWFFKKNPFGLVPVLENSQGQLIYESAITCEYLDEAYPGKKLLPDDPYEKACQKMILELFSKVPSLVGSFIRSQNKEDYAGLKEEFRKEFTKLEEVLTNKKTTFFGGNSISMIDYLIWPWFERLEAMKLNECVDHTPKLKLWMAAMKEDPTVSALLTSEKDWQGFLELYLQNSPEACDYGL
PAD4 confirm: confirmation of human PAD4 inhibitors; shares compounds with PAD4 FP inh; recombinant PAD4, RCA probe fluorescence polarization; inhibition, % at 6.36 µM; hit rate 28% among 1,200; AID 488796;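 active = mean inhibition across replicates above the hit cutoff set by the earlier primary screen, cut at about 15% in these data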;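 note: inhibitors block active-site labeling by the probe so polarization falls; 0% = PAD4 with probe and DMSO and 100% = probe without PAD4 enzyme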
Numbers without * were called inactive. This is a sample that favours compounds with a hit; in the whole collection about 1.8% have one here.

How did CC1=NN(c2ccccc2)C(=O)/C1=C/c1cccs1 do in these assays?
PAD4 FP inh: 34.9*; PME-1 primary: 0.4; Fam108B inh: -2.5; LYPLA2 inh: 4.3; LYPLA1 counter: 0.5; GSTO1 inh: 55.0*; PAD4 confirm: 1.2

Results for c1cc2c(cc1C1=NNC(=NC3CC3)SC1)OCCO2 ?
PAD4 FP inh: 40.9*; PME-1 primary: -0.2; Fam108B inh: -2.0; LYPLA2 inh: 1.1; LYPLA1 counter: -0.3; GSTO1 inh: 13.4; PAD4 confirm: 7.0

Results for CCN(CC(=O)Nc1c(F)cccc1F)C(=O)C1(c2ccccc2)CC1 ?
PAD4 FP inh: -6.2; PME-1 primary: 0.6; Fam108B inh: 4.7; LYPLA2 inh: 3.0; LYPLA1 counter: -1.1; GSTO1 inh: 3.9

Results for CCC(CC)NC(=O)Nc1cccc(C)c1C ?
PAD4 FP inh: 0.8; PME-1 primary: 4.7; Fam108B inh: -5.7; LYPLA2 inh: 1.1; LYPLA1 counter: 0.9; GSTO1 inh: 5.2

What do the screens show for `COc1ccc(NC(=O)Nc2c[nH]c(=O)[nH]c2=O)cc1`?
PAD4 FP inh: 15.3*; PME-1 primary: -0.4; Fam108B inh: 0.3; LYPLA2 inh: 1.1; LYPLA1 counter: 1.2; GSTO1 inh: 25.8; PAD4 confirm: -0.6

Results for Cc1cc(O)cc(C)c1Cl ?
PAD4 FP inh: 4.5; PME-1 primary: -5.2; Fam108B inh: 8.4; LYPLA2 inh: 7.9; LYPLA1 counter: 0.7; GSTO1 inh: 7.5

Results for N#C/C(=C\c1cccnc1)C(=O)Nc1ccc(O)cc1F ?
PAD4 FP inh: 17.9*; PME-1 primary: 8.3; Fam108B inh: 6.1; LYPLA2 inh: 3.3; LYPLA1 counter: 7.2; GSTO1 inh: -3.5; PAD4 confirm: 6.5

What do the screens show for `O=C(Nc1nc(=S)ss1)c1ccc(Cl)cc1Cl`?
PAD4 FP inh: -26.6; PME-1 primary: -2.5; Fam108B inh: -3.2; LYPLA2 inh: 0.9; LYPLA1 counter: 0.0; GSTO1 inh: -22.6

What do the screens show for `CCOc1ccccc1C(=O)Nc1ccc2nc(N3CCN(c4ncccn4)CC3)cc(C)c2c1`?
PAD4 FP inh: 6.1; PME-1 primary: 7.2; Fam108B inh: 3.0; LYPLA2 inh: 2.9; LYPLA1 counter: 0.6; GSTO1 inh: 0.8

How did COc1ccc(OC)c(S(=O)(=O)N(C(C)=O)c2ccc3oc(=O)sc3c2)c1 do in these assays?
PAD4 FP inh: 25.1*; PME-1 primary: -3.0; Fam108B inh: -0.7; LYPLA2 inh: -1.9; LYPLA1 counter: 0.9; GSTO1 inh: 23.5; PAD4 confirm: 15.5*

How did CC(C)(C)NC(=O)c1cccc2c1-c1ccccc1C2=O do in these assays?
PAD4 FP inh: -1.7; PME-1 primary: -9.7; Fam108B inh: -0.9; LYPLA2 inh: -2.1; LYPLA1 counter: 0.9; GSTO1 inh: 0.8

What do the screens show for `O=C(Nc1ccc(S(=O)(=O)N2CCOCC2)cc1)c1c(F)cccc1F`?
PAD4 FP inh: -5.4; PME-1 primary: -9.4; Fam108B inh: -1.5; LYPLA2 inh: -2.4; LYPLA1 counter: 2.6; GSTO1 inh: 10.1

How did CCCC1OC23CCCCC2C(C#N)(C(=N)O3)C1(C#N)C#N (configuration not stated) do in these assays?
PAD4 FP inh: 16.7*; PME-1 primary: 5.2; Fam108B inh: -0.7; LYPLA2 inh: 6.0; LYPLA1 counter: 3.8; GSTO1 inh: 6.3; PAD4 confirm: 5.9

What do the screens show for `CCC1OC2(C)OC(=N)C1(C#N)C(C#N)(C#N)C2c1ccccc1` (configuration not stated)?
PAD4 FP inh: 15.5*; PME-1 primary: 11.0; Fam108B inh: 10.9; LYPLA2 inh: 14.3; LYPLA1 counter: 8.7; GSTO1 inh: 12.8; PAD4 confirm: -1.2

What do the screens show for `Cc1onc(C(=O)N2CCOCC2)c1[N+](=O)[O-]`?
PAD4 FP inh: 21.8*; PME-1 primary: 3.8; Fam108B inh: 1.1; LYPLA2 inh: 1.5; LYPLA1 counter: -0.6; GSTO1 inh: -0.7; PAD4 confirm: 19.2*

Screening data deposited in PubChem by The Scripps Research Institute Molecular Screening Center.
